Hit rate of the full screen: of about 310,000 compounds, about 3,300 (1.1%) were called active.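 The calls were made as follows: active = B-score under library mean minus 3 SD, initial fluorescence not abnormally high, positive integrated signal ratio; inactive = the rest.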 The entries come from a sample that favours actives as a whole.

This experiment deals with Short transient receptor potential channel 6 (Mus musculus) (UniProt Q61143). The experiment in a line: mouse TRPC6 channel inhibitors, primary screen, cell-based, HEK293, membrane potential dye (AID 2553).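 As to B-score: B-score derived from integrated fluorescence ratio over the kinetic read; more negative B-score means stronger inhibition of depolarization.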 The conditions noted are these: ACh-evoked depolarization, at 10 µM; stronger effect = lower value.
Chain of Short transient receptor potential channel 6 (Mus musculus) (Q61143 whole entry, looked up): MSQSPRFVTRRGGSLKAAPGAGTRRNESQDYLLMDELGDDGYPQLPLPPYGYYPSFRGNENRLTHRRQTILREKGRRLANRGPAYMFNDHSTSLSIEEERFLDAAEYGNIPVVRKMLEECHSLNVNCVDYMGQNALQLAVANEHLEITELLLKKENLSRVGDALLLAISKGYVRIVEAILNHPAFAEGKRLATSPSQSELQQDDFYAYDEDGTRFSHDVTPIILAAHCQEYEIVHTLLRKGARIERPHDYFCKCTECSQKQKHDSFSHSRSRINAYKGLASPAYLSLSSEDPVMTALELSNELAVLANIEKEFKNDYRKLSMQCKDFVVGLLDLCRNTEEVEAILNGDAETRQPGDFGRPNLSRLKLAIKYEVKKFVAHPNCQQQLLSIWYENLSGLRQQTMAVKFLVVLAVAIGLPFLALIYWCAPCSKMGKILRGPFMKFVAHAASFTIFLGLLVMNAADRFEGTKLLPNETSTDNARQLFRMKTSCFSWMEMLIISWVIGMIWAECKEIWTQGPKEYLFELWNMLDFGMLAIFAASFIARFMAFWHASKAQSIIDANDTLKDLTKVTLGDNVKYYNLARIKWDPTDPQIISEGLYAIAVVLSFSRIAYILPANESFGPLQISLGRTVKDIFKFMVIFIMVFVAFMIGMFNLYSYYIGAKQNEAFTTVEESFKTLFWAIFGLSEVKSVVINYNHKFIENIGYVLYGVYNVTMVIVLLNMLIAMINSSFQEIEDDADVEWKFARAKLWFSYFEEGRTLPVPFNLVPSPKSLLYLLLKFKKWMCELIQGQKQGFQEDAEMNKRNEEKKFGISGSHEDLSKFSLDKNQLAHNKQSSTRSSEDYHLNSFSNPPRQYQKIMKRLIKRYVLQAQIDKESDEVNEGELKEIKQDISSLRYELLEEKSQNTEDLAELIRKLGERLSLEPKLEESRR
With `O=C(NCc1ccccc1Cl)C(=O)NCC1CCCN1S(=O)(=O)c1cccs1` (stereo not drawn), the B-score result is “inactive”.

Turning to `CCOc1ccc2nc(NC(=O)c3cc([N+](=O)[O-])ccc3N3CCOCC3)sc2c1`, the B-score entry was “inactive”.

`CCN(CC)CCn1cnc2c1c(=O)[nH]c(=O)n2Cc1ccccc1`: the B-score entry is “inactive”.

With `COc1cc(OC)cc(C(=O)NCCCn2ccnc2)c1`, the B-score entry is “inactive”.

For `CCNC(=S)NNC(=O)C1CCN(Cc2ccccc2)CC1`, the B-score result was “inactive”.

With `Cc1cccc(N2CCN(C(c3ccc(N(C)C)cc3)c3nnnn3C(C)(C)C)CC2)c1C` (stereo not drawn), the B-score entry is “inactive”.

As to `COCCn1cnc2c1c(=O)n(Cc1ccc(Br)cc1)c(=O)n2Cc1ccccc1`, the B-score entry was “inactive”.

Consider `Cc1ccc(C(=O)N2CC(=O)Nc3ccc(F)cc3C2c2ccc(F)cc2)cc1` (stereo not drawn), for which the B-score result was “inactive”.

As for `Cc1cccn2c(=O)c3cc(C#N)c(=NC(=O)c4cccnc4)n(CC4CCCO4)c3nc12` (stereo not drawn), the B-score entry was “inactive”.

Consider `NS(=O)(=O)c1ccc(CCNC(=O)CCCn2c(SCC(=O)N3CCCC3)nc3ccsc3c2=O)cc1`, for which the B-score result is “inactive”.

`CCOC(=O)C1=C(CSc2nnnn2C)N(C)C(=O)NC1c1ccccc1` (stereo not drawn): the B-score entry was “inactive”.

`O=C(OCCN1C(=O)c2ccccc2C1=O)Oc1ccccc1`: the B-score result is “inactive”.

On to `Cc1ccc(F)cc1NC(=O)N1CCCN(c2ccc(C(F)(F)F)cn2)CC1`, for which the B-score entry is “inactive”.

Consider `Cc1nc(SCc2ccc(F)cc2)c([N+](=O)[O-])[nH]1`, for which the B-score entry is “inactive”.

Turning to `CN1CCN(c2nc(Nc3ccc(O)cc3)nc3ccccc23)CC1`, the B-score was -11.6 (active).

On to `Cc1cc(OCCCC(=O)NCCN2C(=O)S/C(=C\c3cccnc3)C2=O)ccc1Cl`, for which the B-score entry was “inactive”.

For the molecule `CSc1nnc(-c2ccc(C(F)(F)F)cn2)o1`, the B-score entry was “inactive”.

On to `COc1ccc(-c2cc(C(=O)Nc3ccccc3O)c3ccccc3n2)cc1`, for which the B-score entry was “inactive”.

Consider `O=C1CN(C(=O)c2ccccc2F)C(c2ccc(F)cc2)c2cc(F)ccc2N1` (stereo not drawn), for which the B-score is -5.3 (active).

As to `COC(=O)c1ccccc1NC(=O)C1CCN(S(=O)(=O)c2cc(OC)ccc2OC)CC1`, the B-score was -5.1 (active).

On to `O=C(c1ccc(CS(=O)(=O)c2ccccc2)o1)N1CCN(c2ccccc2)CC1`, for which the B-score entry was “inactive”.

For the molecule `FC(F)(F)c1nc(-c2ccccc2)ncc1-c1nnnn1-c1ccccc1`, the B-score entry is “inactive”.

For `CCOC(=O)C(CCOc1cccc(CC)c1)C(=O)OCC`, the B-score result was “inactive”.

In the case of `CSCCC(NC(=O)c1cc([N+](=O)[O-])cc([N+](=O)[O-])c1)c1nc2ccccc2[nH]1` (stereo not drawn), the B-score result was “inactive”.

On to `Oc1ccccc1-c1cc(-c2ccc(Cl)cc2)n[nH]1`, for which the B-score result is “inactive”.

With `Cc1ccc(S(=O)(=O)C2(S(=O)(=O)c3ccc(C)cc3)CCCC2)cc1`, the B-score result was “inactive”.

In the case of `Cc1nc(-c2ccc(F)cc2)c(CC(=O)Nc2cccc(S(=O)(=O)N3CCOCC3)c2)s1`, the B-score entry is “inactive”.

Take `CCC(C)NCCOCCOc1ccc(Br)cc1C` (stereo not drawn): the B-score is -5.27 (active).

Consider `Cc1ccccc1Nc1scc(-c2ccc(Br)cc2)[n+]1-c1ccccc1C`, for which the B-score result was “inactive”.

For `CC(C)(C)NCc1cc(Br)ccc1OC1CCCC1`, the B-score is -6.86 (active).

As to `CCOc1ccc(N2CC(C(=O)NCc3ccccn3)CC2=O)cc1` (stereo not drawn), the B-score entry was “inactive”.

Consider `CCCCC(=O)Nc1ccc(C(=O)NCCCn2ccnc2)cc1`, for which the B-score result is “inactive”.

As to `CC(C)(C)NCC(O)COc1cccc2[nH]c(=O)[nH]c12` (stereo not drawn), the B-score result is “inactive”.

`CCOC(=O)N1CCN(C(=O)c2ccc3c(c2)N(Cc2ccc(C)cc2)CCS3)CC1`: the B-score was -7.3 (active).

In the case of `CN(C)c1ccc(C2Nc3ccccc3C(=O)N2NS(=O)(=O)c2ccccc2)cc1` (stereo not drawn), the B-score result is “inactive”.

For `CC(C)C(=O)N1c2ccccc2NC2=C(C(=O)CCC2)C1c1ccc(N(C)C)cc1` (stereo not drawn), the B-score entry is “inactive”.

Take `CCc1ccc(N(C(=O)c2csnn2)C(C(=O)NC2CCCCC2)c2cccnc2)cc1` (stereo not drawn): the B-score entry is “inactive”.

As to `O=C(O)CSCc1ccc(C(=O)O)o1`, the B-score result is “inactive”.

Consider `CCOC(=O)c1[nH]ncc1CN1CCCC(C(=O)c2ccc(OC)cc2C)C1` (stereo not drawn), for which the B-score result was “inactive”.

Turning to `COCCCN1C(=O)C(=O)/C(=C(/O)c2ccc(S(=O)(=O)N3CCOCC3)cc2)C1c1ccc(F)cc1` (stereo not drawn), the B-score result was “inactive”.

Take `Cc1cccn2c(=O)c3cc(C#N)c(=O)n(CCCN4CCOCC4)c3nc12`: the B-score is -15.8 (active).

On to `CSCCC(NC(=O)c1ccc(=O)n(C)n1)c1nc2ccccc2[nH]1` (stereo not drawn), for which the B-score is -4.99 (active).

In the case of `CCOC(=O)c1c(/N=C/c2cc(C)ccc2O)sc2c1CCC2`, the B-score result is “inactive”.

As for `COc1ccc(-c2cc(C(=O)N(C)Cc3ccccc3)c3ccccc3n2)cc1`, the B-score entry is “inactive”.

With `CC(=O)Nc1ccc(NC(=O)CN2CCCC(C)C2)c(Cl)c1` (stereo not drawn), the B-score is -5.66 (active).

As to `COc1cccc(-n2c(=S)[nH]c3c(oc4ccccc43)c2=O)c1`, the B-score entry was “inactive”.

As for `Cc1ccc(NC(=O)CCOc2ccccc2)cc1S(=O)(=O)Nc1ccccc1Cl`, the B-score result is “inactive”.

In the case of `COc1ccc(NC(=O)CSc2nc(SC)ns2)c(OC)c1`, the B-score entry was “inactive”.

Consider `CC(Nc1nc(N2CCCC2)nc2ccccc12)c1ccccc1` (stereo not drawn), for which the B-score was -6.87 (active).

Turning to `CCC(C)(C)NC(=O)C(c1ccc(OC)cc1)N(C(=O)CCC(=O)Nc1cc(C)on1)c1ccc(OC)cc1OC` (stereo not drawn), the B-score entry is “inactive”.

With `Cc1nc(-c2ccccc2)sc1C1(C)CC(c2cccnc2)=NO1` (stereo not drawn), the B-score result was “inactive”.

Consider `N=c1n(CCc2ccccc2)c2ccccc2n1Cc1ccccc1F`, for which the B-score was -5.3 (active).

As to `Cc1ccccc1C(OCCN(C)C)C1CCCCC1` (stereo not drawn), the B-score entry is “inactive”.

Take `Cc1c(CCOC(=O)CC23CC4CC(CC(C)(C4)C2)C3)sc[n+]1Cc1ccc([N+](=O)[O-])cc1`: the B-score is -5.88 (active).

Turning to `Cc1ccc2c(c1)N(CC(=O)N1CCCC(C)C1)C(=O)CO2` (stereo not drawn), the B-score result was “inactive”.

On to `Cn1c(/C(C#N)=C2/CCCCCN2)nc2ccccc21`, for which the B-score is -6.04 (active).

Regarding `O=C1c2ccccc2C(=O)c2c1cccc2N1CCN(Cc2ccccc2)CC1`, the B-score is -9.75 (active).

Regarding `CC(C)c1ccc(NC(=O)Cn2ncc3ccccc32)cc1`, the B-score is -5.5 (active).

Regarding `CCCCc1cc2c(s1)CCCC/C2=N/O`, the B-score entry was “inactive”.

On to `Cc1ccc(OCCOc2cccc(/C=N/NC(N)=O)c2)cc1`, for which the B-score entry was “inactive”.

Turning to `Cc1ccc(NC(=O)CN(C)Cc2ccc(F)cc2)c([N+](=O)[O-])c1`, the B-score result was “inactive”.

In the case of `CC1CC(C)CN(CC(=O)N2c3ccccc3CCc3ccccc32)C1` (stereo not drawn), the B-score result is “inactive”.

As for `C=C(C)c1cccc(C(C)(C)NC(=O)NC2CCCC2)c1`, the B-score entry is “inactive”.

(Values after PubChem BioAssay AID2553 (Johns Hopkins Ion Channel Center, 2010).)
